This passage reports binding signal results from publication PMC7819943, “Rice protein-binding microarrays: a tool to detect cis-acting elements near promoter regions in rice”.

Whole data set: some 35,000 sequences, median “fluorescence intensity (a.u.)” near 10,000, cut for the highest 2% near 52,000. For the sample, the highest values were picked, then their nearest neighbours and some sequences at random.

This test deals with T1, OsWOX13 (Oryza sativa, UniProt Q5QMM3 1-267).
T1 sequence: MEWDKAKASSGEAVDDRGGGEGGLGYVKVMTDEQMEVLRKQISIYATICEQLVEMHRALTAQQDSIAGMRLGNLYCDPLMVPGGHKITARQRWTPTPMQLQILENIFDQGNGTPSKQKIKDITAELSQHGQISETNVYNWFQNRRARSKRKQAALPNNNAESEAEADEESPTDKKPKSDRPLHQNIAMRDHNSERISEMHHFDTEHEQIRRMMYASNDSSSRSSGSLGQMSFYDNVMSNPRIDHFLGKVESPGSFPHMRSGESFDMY
Put plainly: protein-binding microarray (RPBM); PBS, 2% BSA, 51.3 ng/ul salmon testes DNA, 50 uM zinc acetate, 200 nM TF, 25 C, 1 h; high values mean tight binding. The conditions noted are these: protein: recombinant; tags: N-terminal polyhistidine and DsRed monomer fusion (pET32a); label: CyDye5-dUTP incorporated in the synthesized complementary strand; 3' TTTTT single-stranded linker to array surface; dsDNA, one strand shown. In outline: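 Per-feature fluorescence intensity (arbitrary units), read on an Axon 4000B scanner, is the binding signal. Transcription factors carrying an N-terminal polyhistidine tag and DsRed fusion were expressed in E. coli BL21-CodonPlus and purified on Ni–NTA. A custom Agilent array, made double-stranded by primer extension with Cy5-dUTP and blocked with 2% BSA, was incubated with 200 nM protein in PBS, 2% BSA, salmon testes DNA and 50 µM zinc acetate at 25 °C for 1 h and then washed.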
As for “TTTTATAATTATATAGCACACCCCACTTCACACGCATATCCGGAGTCACCTAGTGCAG”, the binding signal was 15300 fluorescence intensity (a.u.).
Take “TTCCGGACGTGTGATTGCGATGAGACGTGTTGCAATATCCCGGAGTCACCTAGTGCAG”: the binding signal is 7260 fluorescence intensity (a.u.).
“TGCCACTCAAGTACAATTATTCCCATTAATTCGCTCCATTCGGAGTCACCTAGTGCAG”: the binding signal is 5600 fluorescence intensity (a.u.).
For the sequence “CGAGATAAATCACGGTAATCACAGCAACAGCAACAGCAACCGGAGTCACCTAGTGCAG”, the binding signal was 10400 fluorescence intensity (a.u.).
Turning to “GAGAGAGAGATCAGCACATGATTGATTAAATATTAGCTTACGGAGTCACCTAGTGCAG”, the binding signal is 19100 fluorescence intensity (a.u.).
For “GTGCAAGGATAATTGGTGATTATATTAGTGTATATTTAAGCGGAGTCACCTAGTGCAG”, the binding signal is 18200 fluorescence intensity (a.u.).
“CTGATGATTAGATTTATCATGCTTCCGCGCTTCAAAAGGGCGGAGTCACCTAGTGCAG”: the binding signal was 53400 fluorescence intensity (a.u.).
“GTTAATTAGATCATGATAAAGATTAATGTATAGATCGAGGCGGAGTCACCTAGTGCAG”: the binding signal is 62000 fluorescence intensity (a.u.).
As to “GTCTCTGTCTCTCGCTCTGATTGAAGTGTTCTGCTGCCATCGGAGTCACCTAGTGCAG”, the binding signal is 20400 fluorescence intensity (a.u.).
For “TTTATAATTAGTATCAAAACATCCGATATGATAGTTACTTCGGAGTCACCTAGTGCAG” the value was 17100 fluorescence intensity (a.u.); for “AAAAGGATATGATTTGAAATGGCATTAAAGTGAATAGGCCCGGAGTCACCTAGTGCAG”, 4540 fluorescence intensity (a.u.).
Consider “CTGGATTGATTGGGAGTGTTGGGTTTCGGGCTAGATCTGGCGGAGTCACCTAGTGCAG”, for which the binding signal was 65200 fluorescence intensity (a.u.).
Then “CAAAATTTGATGAATGGAAGGGTCGAAACTGAGTGATTGCCGGAGTCACCTAGTGCAG”, with 23600 fluorescence intensity (a.u.).
For the sequence “GATCAATTAATATGGAATTTAAAAGTTCAATTAATATGGACGGAGTCACCTAGTGCAG”, the binding signal was 8910 fluorescence intensity (a.u.).
“ATGAAAGGAGTTGATTTGCACCGGTTTTCAAAGATGAAAACGGAGTCACCTAGTGCAG”: the binding signal was 3470 fluorescence intensity (a.u.).
On to “AGTCACTTGATTTGCTTTATCATAGAGCTTGATGAGATCCCGGAGTCACCTAGTGCAG”, for which the binding signal was 24900 fluorescence intensity (a.u.).
As to “AATCAATTATAACCATTTTCTATTTAATTACCTCACGCACCGGAGTCACCTAGTGCAG”, the binding signal is 25700 fluorescence intensity (a.u.).
On to “ACTAAAATTTGATAAAATTTATTTTGCCTATAATATAAACCGGAGTCACCTAGTGCAG”, for which the binding signal was 6120 fluorescence intensity (a.u.).
For the sequence “ACTAATCTGATTGTGTCACTTGTGCGATTGATGGAGTTCACGGAGTCACCTAGTGCAG”, the binding signal was 23900 fluorescence intensity (a.u.).
Consider “ACAATCTTATAGCTAATTTATTATATATGTTAGCTTTAAGCGGAGTCACCTAGTGCAG”, for which the binding signal was 4320 fluorescence intensity (a.u.).
Regarding “ATTAATTAACAATAATAAGTGATTAATAATTAATTAATCGCGGAGTCACCTAGTGCAG”, the binding signal was 44200 fluorescence intensity (a.u.).
“AAAATTAAATTGATGGTATTACTAGCATTAATTAGCCACTCGGAGTCACCTAGTGCAG”: the binding signal is 62800 fluorescence intensity (a.u.).
For the sequence “TACATCCCTACTAATTGTGTCATGTATCAATAATGATATGCGGAGTCACCTAGTGCAG”, the binding signal was 3560 fluorescence intensity (a.u.).
In the case of “TTAATTAACGCGATTAATTAGCCGCAAATCTCAATCCAGGCGGAGTCACCTAGTGCAG”, the binding signal was 53200 fluorescence intensity (a.u.).
As to “TGGAAATTGATGGAGGATGATCTGCAATTAGAAAGAAGAACGGAGTCACCTAGTGCAG”, the binding signal was 29700 fluorescence intensity (a.u.).
Consider “TTTGGTTGAAATTGAAACGATGTGATGGAAAAGTTGGAAGCGGAGTCACCTAGTGCAG”, for which the binding signal was 5010 fluorescence intensity (a.u.).
On to “CATTGATTTTGTTTTATTATTTTGGTTGGTGGTGCCGTGTCGGAGTCACCTAGTGCAG”, for which the binding signal was 39100 fluorescence intensity (a.u.).
As to “AATCTTTTCTTAATTCTATAATTATCCTTAACGAATTAGTCGGAGTCACCTAGTGCAG”, the binding signal is 4150 fluorescence intensity (a.u.).
Take “TAAGTAGATCGAAAATGTTTCAATCATTTAAATCAGGCGTCGGAGTCACCTAGTGCAG”: the binding signal is 4180 fluorescence intensity (a.u.).
As for “TTATTTAATTTAGAAAATTGGAGTTACCAGTTGTTCAGTTCGGAGTCACCTAGTGCAG”, the binding signal is 19500 fluorescence intensity (a.u.).
On to “AGCCTAATTAATCCGATATTAGTAAATGTTTACTGTAGCACGGAGTCACCTAGTGCAG”, for which the binding signal was 15000 fluorescence intensity (a.u.).
On to “CCCAAATTAATCATCATGTAATAGAATGATATATTCATTGCGGAGTCACCTAGTGCAG”, for which the binding signal was 49200 fluorescence intensity (a.u.).
Then “TGCGTGATTAGCTGATAATACACGTGAATTATGTATGACGCGGAGTCACCTAGTGCAG”, with 52800 fluorescence intensity (a.u.); and “TCTTGATTGGTTGTTTTGGTTTGTTTCTTATTTATGTTTGCGGAGTCACCTAGTGCAG”, with 54100 fluorescence intensity (a.u.).
As to “ATGTAAATTACTTTTAGGCTTTATTGAATTACTTTTATATCGGAGTCACCTAGTGCAG”, the binding signal is 7630 fluorescence intensity (a.u.).
For the sequence “AATCCATGATTATCACATATTTACTGTAGAACTACATTGTCGGAGTCACCTAGTGCAG”, the binding signal was 11200 fluorescence intensity (a.u.).
For “ACTGAACAAATTGAGCATGGTGTATATGTCACATTTTCTACGGAGTCACCTAGTGCAG”, the binding signal is 6220 fluorescence intensity (a.u.).
On to “CCTTAATTAATTAATTTCTAGATCTCAAGAGGGCAACAGACGGAGTCACCTAGTGCAG”, for which the binding signal was 57200 fluorescence intensity (a.u.).
Take “CTATTGATTATGATAATTTGAAGTTATATAGCTTGATTTGCGGAGTCACCTAGTGCAG”: the binding signal was 57700 fluorescence intensity (a.u.).
For “AATAATGAATTTAAAATAAAATAAAACTGCATGCAAGCGACGGAGTCACCTAGTGCAG” the value was 5650 fluorescence intensity (a.u.).
For “CCTAATTTGCGTGATTGGATTGGTTGGTTGTGTTGTAATGCGGAGTCACCTAGTGCAG” the value was 65000 fluorescence intensity (a.u.); for “ATAAACTGGAACAGAAGGCCAGGCGGAAATAAACTGGACACGGAGTCACCTAGTGCAG”, 6490 fluorescence intensity (a.u.); for “AAAATAGTTAATACTCAATTAATCATGAGCTAATGGCTCACGGAGTCACCTAGTGCAG”, 9240 fluorescence intensity (a.u.).
In the case of “TAGAGAGATTGATATTTCATGTGCTCTAGAGATGGTTGAGCGGAGTCACCTAGTGCAG”, the binding signal was 28900 fluorescence intensity (a.u.).
“ATGATTGTTGGAGCAAGGCCCAGCCCAAGGTAGCGTACATCGGAGTCACCTAGTGCAG”: the binding signal was 13400 fluorescence intensity (a.u.).
As to “GATCAAAAGAAATTTGCCAAATTTACTGCTTTGTGATGGGCGGAGTCACCTAGTGCAG”, the binding signal was 3610 fluorescence intensity (a.u.).
“GCCAACCTTATAGCTAATTATTATATATATTGACTTTAAGCGGAGTCACCTAGTGCAG”: the binding signal was 4860 fluorescence intensity (a.u.).
